Hits are enriched below; roughly 8.3% of the tested compounds scored in any of these assays.
Chronic BCR inh – inhibitors of chronic active B-cell receptor signaling; actives 0.05% (n = 340,000); ABC-DLBCL IkBa-CBG/CBR reporter, luminescence ratio, 4 h; Potency, µM (top dose mostly 46.1 µM), most hits filed as inhibitors; active = well fitted inhibition curve with a large enough effect in the signal ratio, with a control signal flat, not every such curve was filed as active; inconclusive = small, poorly fitted or top-dose-only effect, or effect the other way, or a change in a side signal; the % refers to the signal ratio
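Concentration-response series (up to 46 uM) were applied to TMD8 dual-reporter cells for 4 h at 37C with doxycycline. Green/red ratio, after filter-overlap correction, defined %Activity; red signal alone was normalised to basal cells and zero luminescence.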
VP16 counter – counter-screen for ROR gamma inhibitors: Gal4-VP16 reporter. Drosophila S2 Gal4-VP16 UAS-luciferase, luminescence, 20 h. actives 3.5% (n = 310,000). AID 2546. Potency, µM (highest dose often 53.6 µM), usual class: inhibitors;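 also: Gal4-VP16 expression switched on by copper sulfate through the metallothionein promoter; nearly all actives have a fitted effect of over 50% in size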
Giardia killer – kills Giardia lamblia; activity change, % at 7.66 µM, hits read low; AID 540267; actives 0.15% (n = 340,000); Giardia lamblia trophozoite viability; in the data active = activity change below about -80%; inconclusive = between about -30% and that limit;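 also: parasites exposed to compound for two days anaerobically before the ATP read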
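Anaerobic 48 hrs incubation at 37 deg C of 100 trophozoites/well with test compounds; ATPLite 1-Step luminescence, 15-30 min RT, reports cellular ATP as viability.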
MCF10A rereplic – DNA re-replication induction in MCF 10a cells. AID 624296. Potency, µM (doses to about 46.1 µM), hits mostly activators. actives 2.9% (n = 350,000). MCF 10A DNA re-replication, Hoechst nuclear intensity, 48 h; also: nearly all actives have a fitted effect of over 50% in size
RORgamma inh – inhibitors of mouse ROR gamma transcriptional activity. P51450. Drosophila S2 Gal4-RORgamma UAS-luciferase reporter, 20 h. Potency, µM (top dose mostly 53.6 µM), usual class: inhibitors. actives 5.4% (n = 310,000); also: nearly all actives have a fitted effect of over 60% in size
Target sequence (P51450 whole entry, looked up, the tested form may be a part): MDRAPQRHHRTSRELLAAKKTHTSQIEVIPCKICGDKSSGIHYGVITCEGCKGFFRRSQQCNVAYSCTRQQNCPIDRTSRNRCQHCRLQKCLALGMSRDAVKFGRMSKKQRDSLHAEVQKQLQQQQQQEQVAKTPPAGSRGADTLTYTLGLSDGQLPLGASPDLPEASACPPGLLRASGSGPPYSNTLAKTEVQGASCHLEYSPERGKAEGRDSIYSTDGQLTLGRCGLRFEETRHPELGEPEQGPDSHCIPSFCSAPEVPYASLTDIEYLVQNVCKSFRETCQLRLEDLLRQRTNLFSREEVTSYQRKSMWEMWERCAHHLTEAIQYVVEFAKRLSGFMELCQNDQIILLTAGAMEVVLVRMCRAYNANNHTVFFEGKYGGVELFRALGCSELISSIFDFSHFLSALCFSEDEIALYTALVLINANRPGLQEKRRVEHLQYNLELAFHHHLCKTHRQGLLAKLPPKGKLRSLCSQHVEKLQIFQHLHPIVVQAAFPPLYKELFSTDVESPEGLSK
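ROR gamma transcriptional activity was tracked as Gal4-UAS luciferase output in stably transfected Drosophila Schneider cells, with compound added 1 hr before 700 uM copper sulfate induction and a 20 hr ambient-temperature incubation.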
SW480 rerep – DNA re-replication induction in SW480 cells; SW480 DNA re-replication, Hoechst DNA content imaging, 48 h; Potency, µM (titrated, usually from 46.1 µM), usual class: activators; actives 1.8% (n = 340,000); AID 624297; also: nearly all actives have a fitted effect of over 55% in size
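DNA re-replication was detected as more nuclei of elevated Hoechst intensity after 48 hr exposure to compound (23 nL pinned per well of 250 cells).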
Numbers stand for hits; – = inactive; ? = inconclusive; · = no result given; [ ] = remark or other dose. Unless noted, calls follow the shape of the dose curve; as a rule, active = well fitted curve in the direction sought with a large enough effect; inconclusive = small, poorly fitted or top-dose-only effect, or another doubt; inactive = no such curve, though single readings can be large; an effect the other way counts as inactive or inconclusive.

SMILES	Chronic BCR inh	VP16 counter	Giardia killer	MCF10A rereplic	RORgamma inh	SW480 rerep
CCNc1ncc2nc(C)c(=O)n(Cc3cccs3)c2n1	·	–	·	·	–	·
Cc1ccc(S(=O)(=O)N(CCC(=O)N2CCOCC2)c2ccccc2)cc1	–	·	–	–	·	–
COc1ccc2nc(N=Nc3c(O)ccc4ccccc34)sc2c1	–	4.5µM	·	–	1µM	–
CCN1C(=O)[C@H]2[C@@H](c3ccc(-c4ccc(F)cc4)c(OC)c3)N[C@@](CC(C)C)(C(=O)OC)[C@H]2C1=O	–	·	·	·	·	·
Fc1ccc(-c2csc(=S)[nH]2)cc1	?	–	–	?	–	–
N#Cc1cc2c(=O)n3ccccc3nc2n(CCCn2ccnc2)c1=N	–	–	–	9.2µM	–	15µM
Cc1nn(-c2ccccc2)c(C)c1C(=O)OCc1ccc(C#N)cc1	–	–	–	–	?	–
CSc1ccc(/C=C/c2cc(=O)c3ccccc3[nH]2)cc1	–	–	–	?	?	–
O=C(O)/C=C/C(=O)NC1CC1	–	–	–	–	–	–
COc1cc2c(c(OC)c1OC)-c1ccc(N(C)CC(OC)OC)c(=O)cc1[C@@H](NC(C)=O)CC2	?	–	–	0.58µM	–	1.5µM
CC1=NN(C(N)=S)C(=O)C1N=Nc1ccccc1C (configuration not stated)	–	0.0447µM	–	–	0.1µM	?
COc1ccc(OCC(=O)NNC(=O)Cn2c(=O)cnc3ccccc32)cc1	–	·	–	–	·	–
Nc1nc(COc2ccc(F)cc2)nc(N2CCCCC2)n1	?	–	–	–	–	–
O=C1[C@H]2[C@@H](c3ccc(F)cc3)N3C(=O)N(c4ccc(Br)cc4)C(=O)[C@@]3(Cc3ccc(Cl)cc3)[C@H]2C(=O)N1C1CCCCC1	–	–	–	–	–	–
CCCCCCCC(=O)N/N=C(/C)c1c(O)cc(C)oc1=O	–	22µM	–	–	8.9µM	?
CCc1ccccc1NC(=O)COc1ccc2oc(-c3ccc(OC)cc3)cc(=O)c2c1	–	–	–	–	–	–
CCOC(=O)CCc1c(C)c2ccc(OC3CCCCC3=O)cc2oc1=O (configuration not stated)	–	–	–	–	–	–
Cc1nnc(SCC(=O)N2CCCC(N3CCN(c4ccc(F)cc4)CC3)C2)o1 (configuration not stated)	–	–	–	–	–	–
COc1ccc(CNC(=O)c2cc3c(=O)n4ccccc4nc3n(Cc3cccnc3)c2=N)cc1	–	–	–	?	–	–
CCc1noc(C)c1C(=O)N1CCCSC1=Nc1ccccc1Cl	–	·	–	–	·	–
CC(C)c1ccc(N2C(=O)CC(Sc3nc4ccccc4o3)C2=O)cc1 (configuration not stated)	–	3.98µM	–	?	5.01µM	?
COC(=O)C1=NN(C(=O)c2ccccc2)C(O)(c2ccc([N+](=O)[O-])cc2)C1 (configuration not stated)	?	7.1µM	–	–	5µM	–
FC(F)(F)c1ccccc1-c1nc(N2CCNCC2)c2ccccc2n1	·	–	·	·	–	·
COc1ccc(CCn2c(=N)c(C(=O)NC3CCCC3)cc3c(=O)n4ccccc4nc32)cc1OC	–	–	–	16µM	–	?
CC(=O)N1CCC(=NNc2ncc(C(F)(F)F)cc2Cl)CC1	–	?	–	–	3.2µM	?
SMILES	Chronic BCR inh	VP16 counter	Giardia killer	MCF10A rereplic	RORgamma inh	SW480 rerep
S=C(N/N=C/c1ccc2ncccc2c1)Nc1ccccc1	–	?	–	–	1.3µM	–
O=C(NNC(=O)C1[C@H]2CCCC[C@@H]12)c1ccc(=O)oc1 (some centres not stated)	–	–	–	–	–	2.3µM
Cc1c(C(=O)N2CCN(S(=O)(=O)c3ccc(F)cc3)CC2)oc2ccccc12	–	·	–	?	·	–
O=C(Nc1ccccc1N1CCOCC1)c1cccnc1Cl	–	–[10 µM]	–	–	–	–
CCN(CC(=O)Nc1ccc2c(c1)OC(F)(F)O2)Cc1nc2ccccc2c(=O)[nH]1	?	?	–	–	10µM	–
CCc1cccc(N(C(=O)c2csnn2)C(C(=O)NC2CCCCC2)c2cccnc2)c1 (configuration not stated)	–	–	–	–	–	–
CCOC(=O)N1CCN(C(=O)c2ccc(Cl)c(S(=O)(=O)N3CCCC3)c2)CC1	–	–	–	–	–	?
Cc1ccc(C(=O)NC(=S)NNS(=O)(=O)c2ccccc2)cc1	–	14µM	–	?	3.2µM	–
C/C(=N\NC(=O)c1nonc1N)c1cccs1	?	–	–	–	0.316µM	–
CCOC(=O)C(Cc1ccccc1)NC(=O)CCc1c(C)nc2ncnn2c1C (configuration not stated)	–	–	–	–[0.0737 µM]	–	–
COc1ccc(S(=O)(=O)N2CCCCC2)cc1NS(=O)(=O)c1ccccc1F	–	–	–	–	–	–
COc1cc2c(C#CCCCO)c(-c3ccc(C#N)cc3)oc(=O)c2cc1OC	–	·	–	6.5µM	·	?
c1cncc(-c2nnc(SCc3nc4ccccc4[nH]3)o2)c1	–	–	–	–	?	–
COc1cc(C(=O)NC(=S)Nc2cccc(-c3cc4ccccc4oc3=O)c2)cc(OC)c1OC	–	–	–	–	?	–
CC(/C=C/c1ccccc1F)=N\NC(=O)c1cccc(F)c1	?	5.01µM	–	?	0.891µM	?
Nn1c(SCC(=O)NCc2ccc3c(c2)OCO3)nnc1C(F)(F)F	–	·	–	–	·	–
Cc1ccc(/C=N/NC(=S)NCCc2ccccc2)s1	?	2.2µM	–	–	0.22µM	–
O=C(NCC1CCCO1)c1ccc([N+](=O)[O-])o1 (configuration not stated)	–	–	?	?	–	?
CC1CCCN(C(=O)C(=O)c2cn(CC(=O)N3CCCCCC3)c3ccccc23)C1 (configuration not stated)	–	–	–	–	?	?
CCNC1=C(Cl)C(=O)c2ccccc2C1=O	?	–	–	?	?	?
O=C(Nc1ccc(CN2CCOCC2)cc1)c1cc2ccccc2o1	?	?	–	–	11µM	–
COc1cccc(NC(=S)NC(=O)Cc2ccccc2)c1	·	·	–	–	·	–
CC(=O)c1cccc(NC(=S)NCCC2=CCCCC2)c1	–	7.1µM	–	–	7.1µM	–[9.22 µM]
CCOC(=O)c1cnc(-n2nc(C)cc2C)nc1NCCO	–	–	–	–	?	–
O=C(Nc1cccc(Cl)c1N1CCCC1)c1ccc([N+](=O)[O-])o1	–	–	–	?	–	?
Clc1cccc(Nc2nc(-c3ccncc3)cs2)c1	–	–	–	?	–	14.6µM
COc1cccc(/C=N/NC(=O)c2ccc(-c3ccccc3)cc2)c1O	?	3.16µM	–	?	0.708µM	?
Cc1csc(NC(=O)c2cc3c(C)nn(Cc4ccccc4Cl)c3s2)n1	–	?	–	10µM	?	?
